The values below come from PubChem BioAssay AID1347419 (Sanford-Burnham Center for Chemical Genomics, 2020).

About 820 (0.83%) of roughly 99,000 compounds were called active. This is one part of a sample in which actives are shown more often than they occur.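 How the source made its calls: active means Z-score of -3 or lower, scaled per plate to the spread of control and sample wells; inactive means z-score above -3.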

This assay deals with Protein-tyrosine kinase 2-beta (Homo sapiens) (UniProt Q14289). Briefly: antagonists of Pyk2 self-association, primary screen, Q293 cells, FERM NanoBiT luminescence, HTS (AID 1347419).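 Further: the deposit names both 25 µM and 10 µM; negative z-score means lost luminescence so less FERM oligomerization.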 Also noted: dose or concentration left out as unconfirmed. The conditions noted are these: active compounds read low.
Chain of Protein-tyrosine kinase 2-beta (Homo sapiens) (Q14289 whole entry, looked up): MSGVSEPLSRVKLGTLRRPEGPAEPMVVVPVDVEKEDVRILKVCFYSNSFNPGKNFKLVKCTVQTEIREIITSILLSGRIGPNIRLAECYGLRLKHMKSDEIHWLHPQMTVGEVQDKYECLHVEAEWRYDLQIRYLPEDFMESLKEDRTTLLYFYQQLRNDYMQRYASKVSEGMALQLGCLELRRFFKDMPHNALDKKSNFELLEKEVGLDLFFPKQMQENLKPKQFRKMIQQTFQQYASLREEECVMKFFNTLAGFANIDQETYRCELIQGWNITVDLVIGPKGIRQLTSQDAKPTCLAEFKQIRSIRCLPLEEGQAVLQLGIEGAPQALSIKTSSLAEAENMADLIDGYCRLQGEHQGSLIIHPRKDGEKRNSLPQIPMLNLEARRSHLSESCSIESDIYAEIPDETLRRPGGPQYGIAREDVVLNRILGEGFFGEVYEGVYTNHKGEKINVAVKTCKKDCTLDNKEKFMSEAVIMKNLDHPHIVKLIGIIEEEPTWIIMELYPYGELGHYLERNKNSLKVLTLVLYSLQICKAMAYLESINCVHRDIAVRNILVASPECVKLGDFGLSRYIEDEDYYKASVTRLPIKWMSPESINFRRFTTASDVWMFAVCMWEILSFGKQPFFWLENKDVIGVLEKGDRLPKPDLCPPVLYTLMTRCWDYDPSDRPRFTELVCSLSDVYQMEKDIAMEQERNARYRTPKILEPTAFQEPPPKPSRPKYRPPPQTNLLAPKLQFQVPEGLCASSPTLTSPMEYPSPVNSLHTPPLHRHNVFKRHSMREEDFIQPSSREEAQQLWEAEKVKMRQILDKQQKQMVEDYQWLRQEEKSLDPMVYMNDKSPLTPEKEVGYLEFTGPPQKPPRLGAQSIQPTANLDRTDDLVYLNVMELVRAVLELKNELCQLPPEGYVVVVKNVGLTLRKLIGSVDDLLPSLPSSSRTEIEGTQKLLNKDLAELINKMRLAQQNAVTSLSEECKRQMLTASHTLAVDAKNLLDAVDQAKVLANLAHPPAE
With `CCC(=NCc1ccco1)c1c(O)n(Cc2ccccc2)c(=O)[nH]c1=O`, the z-score was -0.23 (inactive). For the compound `CN(C)c1ccc(/C=C2\CC3C4CC=C5CC(O)CCC5(C)C4CCC3(C)C2=O)cc1` (stereo not given), the z-score is -0.08 (inactive). As for `CCC(=NCCc1ccccc1)c1c(O)n(C2CCCCC2)c(=O)[nH]c1=O`, the z-score is -3.36 (active). With `O=C(COC(=O)c1ccccc1)Nc1ccc(Cl)cc1C(=O)c1ccccc1`, the z-score is 0.02 (inactive). In the case of `CC(=O)c1c(O)n(C2CCCCCC2)c(=O)[nH]c1=O`, the z-score was 0.12 (inactive).
